Compound activity: PubChem, National Center for Advancing Translational Sciences (NCATS)
CHX counter – affects cycloheximide protein synthesis inhibition readout, counter-screen | cell reporter, cycloheximide protein synthesis inhibition counterscreen | max response, % | actives 12% (n = 300,000); in the data active = max response mostly above about 13%, no sharp cut-off; inactive = mostly below about 14%; also: read at 38.3 µM for the half of the compounds with a filed dose; 0% is about no effect
Pf growth 96h – P. falciparum growth inhibition at 96 hours; P. falciparum luciferase reporter growth, 96 h; Potency, µM (titrated, usually from 28.7 µM), without a hit: at the highest dose activity change, negative = inhibition, usual class: inhibitors; actives 6.9% (n = 320,000); AID 504834; also: potency is read from the fitted curve at half-maximal effect; % is scaled to controls: 0 for no effect and ±100 for the full control effect
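Readout is luminescence from an integrated firefly luciferase in P. falciparum. Red cells, 2% hematocrit and 0.05% parasitemia final, were cultured with compound through two parasite generations (96 hours) at 37 C, 5% CO2.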
NS1 function inh – influenza NS1 inhibition; actives 0.4% (n = 270,000); Potency, µM (doses to about 46.1 µM), for the others: at the highest dose activity, positive = more growth; calls by dose curve; also: potency is read from the fitted curve at half-maximal effect; actives are rising curves; nearly all actives have a fitted effect of over 50% in size
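Growth recovery, yeast-based: influenza A NS1 expressed in S. cerevisiae causes slow growth, and suppressors are detected by OD600. The parent strain without NS1 is used as positive control.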
Pf growth 48h – P. falciparum growth inhibition at 48 hours (one generation); actives 5.9% (n = 310,000); AID 504832; Potency, µM (series often up to 28.7 µM), for inactives: top-dose activity change, negative = inhibition, usual class: inhibitors; P. falciparum luciferase growth in erythrocytes, 48 h; also: potency is read from the fitted curve at half-maximal effect; % is scaled to controls: 0 for no effect and ±100 for the full control effect
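A one-generation exposure of luciferase-tagged malaria parasites in RPMI 1640/Albumax erythrocyte culture, 37 C and 5% CO2. Inhibition is inferred from decreased luminescence after adding detection reagent.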
Shiga inhibitor – Shiga toxin inhibition; Vero cells, Shiga toxin protein synthesis inhibition reporter; inhibition, % at 38.7 µM; actives 9.2% (n = 290,000); AID 2315; in the data active = inhibition mostly above about 28%, no sharp cut-off; inactive = mostly below about 43%; also: 0% is about no effect
Active calls of the source: *; i = inactive; u = inconclusive; x = no result given; + = active, no number; [ ] = remark or other dose. Shown are actives, neighbours in structure and some others; about 21% of the full set was active somewhere. Unless noted, calls follow the shape of the dose curve; as a rule, active = well fitted inhibition curve with a large enough effect; inconclusive = small, poorly fitted or top-dose-only effect, or another doubt; inactive = no such curve, though single readings can be large or run the other way.

SMILES	CHX counter	Pf growth 96h	NS1 function inh	Pf growth 48h	Shiga inhibitor
CCn1nc(C)c(/C=N/NC(=O)c2ccc3c(c2)c(C)c(C)n3Cc2ccccc2)c1C	7.7	11.7µM*	10.2%	x	-11.3
Cc1cc(OCc2cn3cccnc3n2)ccc1Cl	71.0*	7.7%	10.7%	27.8%	64.9*
CCOC(=O)c1c(C)[nH]c(C(=O)NCc2ccco2)c1C	43.5*	71.7%	x	52.5%	52.7*
Fc1ccc(NC(=S)Nc2cccc3ccccc23)cc1	42.2*	-17.2%	-15.3%	0.1%	69.8*
O=C(NC(NC(=S)Nc1ccc(Cl)cc1)C(Cl)(Cl)Cl)c1ccco1 (centres undefined)	-3.3	20.5%	19.6%	10.4µM*	-12.0
Cc1ccc(F)c(NC(=O)C2CCCCC2C(=O)O)c1 (centres undefined)	-0.4	-8.4%	-7.1%	37.1%	-14.1
O=C1c2cccc(OCC(=O)N3CCCc4ccccc43)c2CCN1Cc1ccccc1	14.2*	u	-4.4%	u	20.4
Cc1cc(NC(=O)c2ccc(Cl)cc2)c(C)cc1O	12.7	25.8%	-2.1%	11.4%	65.5
CCCCCC(=O)N1c2ccccc2C(C)(c2ccccc2)CC1(C)C (centres undefined)	7.2	x	x	x	12.8
Cc1ccsc1/C=N/NC(=O)CO	-3.8	13.8%	8.4%	3.5%	-4.4
CN(C)CCN(C(=O)COc1ccc(Cl)cc1)c1nc2cc3c(cc2s1)OCO3	21.9*	u	-10.6%	52.9%	-1.7
Cc1ccc(N2C(=O)CSC2c2cccnc2)cc1F (centres undefined)	-3.8	37.0%	-7.0%	6.7%	-16.1
COc1ccc(/C=N/NC(=O)c2ccncc2)cc1[N+](=O)[O-]	1.9	4.15µM*	x	28.9%	-7.9
COc1cc(C)ccc1S(=O)(=O)N1CCN(C23CC4CC(CC(C4)C2)C3)CC1	0.8	x	-4.4%	-24.5%	-15.4
COc1ccccc1N=c1sc2ccccc2n1C	12.8*	x	9.1%	5.3%	2.5
O=C(Nc1ccc(N2CCOCC2)cc1)c1cccc(S(=O)(=O)N2CCCCCC2)c1	3.9	-5.6%	4.3%	-8.5%	28.7
CC1CCCC(C)N1C(=O)COC(=O)CNC(=O)c1sc2ccccc2c1Cl (centres undefined)	x	u	x	35.4%	x
O=c1[nH]c(SCc2ccc(Cl)cc2)nc2ccccc12	3.2	13.1µM*	5.9%	u	20.6
COc1ccc(/C=N/NC(=O)c2ccc(C)cc2)cc1CN1CCN(c2ccc(F)cc2)CC1	-1.5	-12.7%	2.8%	14.1%	10.1
CCc1ccc2nc(SCC(=O)N3CC(=O)Nc4ccccc43)c(C#N)cc2c1	-2.1	11.7µM*	10.1%	-6.6%	14.6
O=C(Cc1ccccc1)NCC(=O)N1CCN(c2ccccc2)CC1	-2.6	-15.3%	14.5%	6.1%	-5.2
COc1ccc(C(=O)NNC2=C(C(=O)C(F)(F)F)CCC2)cc1	26.9*	7.3%	-8.2%	75.5%	48.4*
CCOC(=O)c1ccc(NC(=O)CC2C(=O)N(c3ccc(F)cc3)C(=O)N2CCC(C)C)cc1 (centres undefined)	12.6	5.86µM*	3.3%	x	21.1
Clc1ccc(-c2csc(NNC3=NCCCCC3)n2)cc1	26.0*	u	u	u	17.7
CC(=O)c1ccc(S(=O)(=O)N2CCCCC2C(=O)O)cc1 (centres undefined)	-0.9	u	x	12.6%	7.0
SMILES	CHX counter	Pf growth 96h	NS1 function inh	Pf growth 48h	Shiga inhibitor
O=C(N/N=C/c1ccccc1)c1ccc(-c2ccccc2)cc1	6.5	69.0%	-1.5%	12.3%	x
COc1cccc(Oc2ccc(S(=O)(=O)N3CCCC3)cc2[N+](=O)[O-])c1	-3.8	u	4.0%	10.4µM*	33.7
CCOC(=O)C1CCN(c2cc3c(cc2NC(=O)c2ccccc2F)n(C)c(=O)n3C)CC1	0.4	1.3%	-1.5%	u	0.6
COc1cc(-c2nnn(CC#N)n2)ccc1OCc1ccccc1	29.9*	x	-76.0%	151.5%	63.9*
COc1ccc(Cn2c(CCC(=O)N3CCN(c4ccccn4)CC3)nc3ncccc3c2=O)cc1	5.0	u	-26.7%	11.7µM*	32.4
CCCN1CCC(N(CCc2ccccc2)Cc2ccccc2)CC1	-0.9	11.7µM*	7.9%	u	18.2
CN(C)C(=O)Oc1ccc(Cl)c2cccnc12	-1.6	28.0%	x	2.4%	7.8
Cc1nc(NCCOc2ccccc2)sc1C(=O)Nc1ccccc1	58.9*	65.6%	-11.4%	67.8%	91.9*
CCC(NC(=S)NCc1ccc(F)cc1)c1ccc(C(C)C)cc1 (centres undefined)	-1.0	u	12.9%	10.4µM*	-12.6
CCOC(=O)CSc1nnc(NC(=O)CCc2ccccc2)s1	-0.7	9.9%	-7.8%	17.4%	1.6
CC(=O)NC(=O)c1ccc(-c2ccc(Cl)cc2)o1	25.0*	-28.6%	-18.1%	u	16.9*
OCC1(Cc2ccccc2)CCCN(Cc2c[nH]c3ccccc23)C1 (centres undefined)	-2.4	u	1.8%	-9.5%	-1.7
Cn1c2ccccc2c2nnc(SCC(=O)Nc3cccc(O)c3)nc21	10.6*	u	4.9%	6.0%	23.5
O=C(NC1CCCCCC1)C(=S)N1CCOCC1	-2.1	u	1.7%	6.6%	-13.8
Cc1cccc(-c2noc(CN(C(=O)c3ccc4c(c3)OCO4)C(C)C)n2)c1	-1.9	x	-30.4%	4.9%	-19.4
Cc1cc(C)cc(NC(=O)Nc2cccc(S(N)(=O)=O)c2)c1	-1.2	42.6%	5.4%	u	12.1
CCCCNc1nc2ccccc2[nH]1	21.8*	x	1.6%	u	33.7
CCOc1nc(NC(=O)NS(=O)(=O)Oc2cccc(Cl)c2)nc(-c2ccccc2)n1	16.8*	31.1%	3.5%	27.1%	-17.4
Cc1[nH]c(=O)[nH]c(=O)c1/C=N/NC(=O)[C@@H](N)CC(C)C	16.3*	u	0.4%	5.22µM*	29.7
CCCc1noc(-c2cccc([N+](=O)[O-])c2)n1	21.8	-36.3%	x	38.8%	63.0
O=c1[nH]cc(NCCNc2ncc(C(F)(F)F)cc2Cl)c(=O)[nH]1	-2.0	42.0%	x	8.3%	-2.1
CCN1C(=O)[C@@H]2[C@@H](c3ccc(-c4ccc(F)cc4)cc3)N3CCCC[C@@]3(C(=O)OC)[C@@H]2C1=O	x	u	x	10.4µM*	x
CN(C)S(=O)(=O)Oc1cc(Cl)ccc1C(=O)Nc1ccc(F)cc1F	34.9*	u	x	u	41.6
CCN(CC)c1ccc(NC(=S)Nc2ccc(F)cc2)cc1	26.6*	3.7%	x	u	48.4*
COc1ccc(S(=O)(=O)N2CCc3ccccc32)cc1C(=O)OCC(=O)c1c(N)n(C)c(=O)n(C)c1=O	-3.5	-14.5%	3.9%	4.15µM*	1.2
Nc1nnnn1/N=C/C(Br)=C/c1ccccc1	68.4*	-8.7%	-63.1%	u	176.3*
CCCc1cc(-c2[nH]ncc2-c2ccc3c(c2)OCCCO3)c(O)cc1OC	-1.9	x	-69.2%	3.7µM*	-32.5
O=C(CSc1cccs1)Nc1cccc2ccccc12	50.0*	u	-4.1%	150.6%	+
CCCOc1ccc(CSc2n[nH]c(C)n2)cc1	32.3*	106.4%	-64.1%	108.9%	55.3*
CCc1ccc(S(=O)(=O)N/N=C\c2cn(CC(N)=O)c3ccccc23)cc1	-2.4	u	-0.4%	21.0%	-12.6
